Measurements published in the supplement of paper PMC4840960.
± gives the standard deviation of the averaged measurements.

Experiments:
[1] = test system: E18 rat cortical neuron-glia co-culture; experiment: fiber score / MBP score (myelination specific beyond OL differentiation) (ratio); higher = more myelination-specific MBP alignment; conditions: treatment time: 8 days (DIV5-DIV13)
In short: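 Library compounds were applied at 1 or 5 µM in myelination medium, DIV5 to DIV13, to primary E18 rat cortical co-cultures grown at 20,000 cells/well in 96-well plates. After 4 % paraformaldehyde fixation and MBP/Olig2/DAPI immunostaining, four 10X fields per well in duplicate wells were scored. Each value is continuous MBP fiber length per Olig2+ nucleus divided by thresholded MBP area × intensity per Olig2+ nucleus.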

[2] = test system: E18 rat cortical neuron-glia co-culture; experiment: myelination (MBP fiber length per Olig2+ nucleus), % of 1 µM DAPT response (DMSO = 0) (% of DAPT); higher = more myelination, active = 50 or more; conditions: treatment time: 8 days (DIV5-DIV13)
In short: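 Library compounds at 1 or 5 µM in myelination medium were applied from DIV5 to DIV13 to papain-dissociated E18 rat cortical co-cultures seeded at 20,000 cells/well on poly-d-lysine/laminin 96-well plates. Fixed cells (4 % paraformaldehyde) were immunostained for MBP and Olig2 with DAPI, and four 10X fields were analysed in each duplicate well. Continuous straight MBP fiber length per Olig2+ nucleus was set to 0 for 0.1 % DMSO and to 100 for a 1 µM positive control.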

Row | Structure (SMILES) | fiber score / MBP score ([1]; 1 µM) | fiber score / MBP score ([1]; 5 µM) | myelination ([2]; 1 µM) | myelination ([2]; 5 µM)
1 | COc1ccc(C2CNC(=O)C2)cc1OC1CCCC1 (stereo not drawn) [Rolipram] | 0.626 | 0.618 | -51.4 (inactive) | -53.6 (inactive)
2 | C[C@H]1c2cccc(O)c2C(=O)C2=C(O)[C@]3(O)C(=O)C(C(N)=O)=C(O)[C@@H](N(C)C)[C@@H]3[C@@H](O)[C@@H]21 [Doxycycline] | 0.798 | 0.815 | -18.2 (inactive) | -0.977 (inactive)
3 | COC1=CC(=O)C[C@@H](C)[C@]12Oc1c(Cl)c(OC)cc(OC)c1C2=O [Griseofulvin] | 0.759 | 0.92 | -17.8 (inactive) | 21.8 (inactive)
4 | C[N+]1(C)CCC(OC(=O)C(O)(c2ccccc2)C2CCCC2)C1 (stereo not drawn) [Glycopyrrolate] | 0.689 ± 0.14 | 0.888 ± 0.085 | -12.1 (inactive) | -2.31 (inactive)
5 | CC1(C)O[C@@H]2[C@@H](CO[C@@]3(COS(N)(=O)=O)OC(C)(C)O[C@@H]23)O1 [Topiramate] | 0.669 | 0.896 | -20.2 (inactive) | -11.6 (inactive)
6 | OCc1cccnc1 [Nicotinyl Alcohol] | 0.641 | 0.687 | -10.3 (inactive) | -10.1 (inactive)
7 | CCc1oc2ccccc2c1C(=O)c1cc(Br)c(O)c(Br)c1 [Benzbromarone] | 0.764 | 0.919 | -8.31 (inactive) | -9.52 (inactive)
8 | CCc1nc(N)nc(N)c1-c1ccc(Cl)cc1 [Pyrimethamine] | 1.86 | 2.19 | 398 (active) | 655 (active)
9 | Cc1ccc(Cl)c(Nc2ccccc2C(=O)O)c1Cl [Meclofenamic acid] | 0.788 | 0.864 | -26 (inactive) | -2.96 (inactive)
10 | Nc1nc(=O)[nH]cc1F [Flucytosine] | 0.88 | 0.855 | -9.17 (inactive) | -9.52 (inactive)
11 | COc1cc2nc(N3CCN(C(=O)C4CCCO4)CC3)nc(N)c2cc1OC (stereo not drawn) [Terazosin] | 1.2 ± 0.17 | 1.08 ± 0.41 | 11.7 (inactive) | 2.09 (inactive)
12 | C[C@]12C=CC(=O)C=C1CC[C@@H]1[C@@H]2[C@@H](O)C[C@@]2(C)[C@H]1CC[C@]2(O)C(=O)CO [Prednisolone] | 0.693 | 0.923 | -6.4 (inactive) | 0.38 (inactive)
13 | CN1CCC[C@H]1c1cccnc1 [Nicotine] | 0.761 | 1.06 | -10.1 (inactive) | 2.28 (inactive)
14 | CC(=O)NCCCCCCNC(C)=O [Hexamethylene bisacetamide] | 0.663 | 0.981 | -0.00866 (inactive) | -2.54 (inactive)
15 | NC(=O)N1c2ccccc2CC(=O)c2ccccc21 [Oxcarbazepine] | 1.02 | 1.17 | 3.46 (inactive) | 196
16 | S=c1[nH]cnc2nc[nH]c12 [Mercaptopurine] | 0.858 | 0.41 | -32.7 (inactive) | -50.2 (inactive)
17 | O=C(CCCN1CC=C(n2c(=O)[nH]c3ccccc32)CC1)c1ccc(F)cc1 [Droperidol] | 0.863 | 0.601 | -4.1 (inactive) | -16.6 (inactive)
18 | CC(=O)CC(c1ccccc1)c1c(O)c2ccccc2oc1=O (stereo not drawn) [Warfarin] | 0.617 | 0.623 | -6.64 (inactive) | -6.48 (inactive)
19 | CC[N+](C)(C)c1cccc(O)c1 [Edrophonium] | 0.813 | 0.982 | -6.47 (inactive) | 0.577 (inactive)
20 | CC(C)(C)NCC(O)COc1cccc2c1CC(O)C(O)C2 (stereo not drawn) [Nadolol] | 0.767 | 0.949 | -13.9 (inactive) | -7.81 (inactive)
21 | Nc1ccc(S(=O)(=O)c2ccc(N)cc2)cc1 [Dapsone] | 0.932 | 0.925 | -3.07 (inactive) | -4.22 (inactive)
22 | C[C@H](N[C@@H](CCc1ccccc1)C(=O)O)C(=O)N1CCC[C@H]1C(=O)O [Enalaprilat] | 0.936 | 0.731 | -2.57 (inactive) | -9.9 (inactive)
23 | Nc1ncnc2c1ncn2[C@@H]1O[C@H](CO)[C@@H](O)[C@H]1O [Adenosine] | 1.08 | 0.875 | -4.96 (inactive) | -4.36 (inactive)
24 | COc1ccccc1OCCNCC(O)COc1cccc2[nH]c3ccccc3c12 (stereo not drawn) [Carvedilol] | 0.762 | 0.794 | -38.4 (inactive) | -16.8 (inactive)
25 | COc1cc(C)nc(-n2nc(C)cc2OC)n1 [Epirizole] | 0.549 | 0.623 | -20.5 (inactive) | -13.2 (inactive)
26 | Cc1nnc(SCC2=C(C(=O)O)N3C(=O)[C@@H](NC(=O)Cn4cnnn4)[C@H]3SC2)s1 [Cefazolin] | 0.798 | 1.19 | -6.67 (inactive) | 6.84 (inactive)

Row | Structure (SMILES) | fiber score / MBP score ([1]; 1 µM) | fiber score / MBP score ([1]; 5 µM) | myelination ([2]; 1 µM) | myelination ([2]; 5 µM)
27 | CC(=O)O[C@]1(C(C)=O)CC[C@H]2[C@@H]3C[C@H](C)C4=CC(=O)CC[C@]4(C)[C@H]3CC[C@@]21C [Medroxyprogesterone acetate] | 1.1 | 0.549 | 0.776 (inactive) | -11.3 (inactive)
28 | CN(C)c1ccc(O)c2c1C[C@H]1C[C@H]3[C@H](N(C)C)C(O)=C(C(N)=O)C(=O)[C@@]3(O)C(O)=C1C2=O [Minocycline] | 0.788 | 0.583 | -6.54 (inactive) | -5.86 (inactive)
29 | CC1=C(/C=C/C(C)=C/C=C/C(C)=C\C(=O)O)C(C)(C)CCC1 [Isotretinoin] | 0.294 | 0.414 | -16.1 (inactive) | -11.8 (inactive)
30 | CC1=C(CC(=O)O)c2cc(F)ccc2/C1=C\c1ccc([S+](C)[O-])cc1 (stereo not drawn) [Sulindac] | 0.97 | 0.594 | -5.43 (inactive) | -16.6 (inactive)
31 | CC(C)(C(=O)c1cccnc1)c1cccnc1 [Metyrapone] | 0.588 | 0.894 | -19.7 (inactive) | -9.03 (inactive)
32 | CC(C)Oc1ccc2c(=O)c(-c3ccccc3)coc2c1 [Ipriflavone] | 0.908 | 0.957 | -8.04 (inactive) | -7.62 (inactive)
33 | CC(C)C[C@H](NC(=O)[C@@H](O)[C@H](N)Cc1ccccc1)C(=O)O [Ubenimex] | 0.92 | 1.09 | -7.81 (inactive) | 1.09 (inactive)
34 | CCc1nn(CCCN2CCN(c3cccc(Cl)c3)CC2)c(=O)n1CCOc1ccccc1 [Nefazodone] | 0.932 | 0.76 | 2.86 (inactive) | 2 (inactive)
35 | CC[C@@H]1C(=O)OC[C@@H]1Cc1cncn1C [Pilocarpine] | 0.814 | 0.782 | -24.8 (inactive) | -11.2 (inactive)
36 | C[C@]12C=CC(=O)C=C1CC[C@@H]1[C@@H]2C(=O)C[C@@]2(C)[C@H]1CC[C@]2(O)C(=O)CO [Prednisone] | 0.839 | 0.736 | -13.2 (inactive) | -10.1 (inactive)
37 | COc1cc(C(=O)NC2CCCNC2)cc(OC)c1OC (stereo not drawn) [Troxipide] | 0.692 | 0.803 | -15.3 (inactive) | -5 (inactive)
38 | Cc1onc(-c2ccccc2)c1C(=O)N[C@@H]1C(=O)N2[C@@H]1SC(C)(C)[C@@H]2C(=O)O [Oxacillin] | 0.974 | 0.897 | -4.75 (inactive) | -10.5 (inactive)
39 | CC(CCc1ccccc1)NCC(O)c1ccc(O)c(C(N)=O)c1 (stereo not drawn) [Labetalol] | 0.511 | 0.693 | -16.1 (inactive) | -9.26 (inactive)
40 | CN(C)CCC=C1c2ccccc2COc2ccccc21 [Doxepin] | 0.859 ± 0.061 | 0.732 ± 0.042 | -6.24 (inactive) | -4.42 (inactive)
41 | Cc1noc(NS(=O)(=O)c2ccc(N)cc2)c1C [Sulfisoxazole] | 0.958 | 0.834 | -3.97 (inactive) | -6.9 (inactive)
42 | NC(=O)N1c2ccccc2C=Cc2ccccc21 [Carbamazepine] | 0.735 | 0.902 | 2.28 (inactive) | 2.05 (inactive)
43 | CC(C(=O)O)c1ccc(-c2ccccc2)c(F)c1 (stereo not drawn) [Flurbiprofen] | 0.667 ± 0.24 | 0.793 ± 0.03 | -16.8 (inactive) | -13.6 (inactive)
44 | CN1CCCCC1CCN1c2ccccc2Sc2ccc([S+](C)[O-])cc21 (stereo not drawn) [Mesoridazine] | 0.531 | 0.747 | -39.6 (inactive) | -20.4 (inactive)
45 | CN[C@@H]1[C@H](O)[C@H](NC)[C@H]2O[C@@]3(O)C(=O)C[C@@H](C)O[C@H]3O[C@@H]2[C@H]1O [Spectinomycin] | 0.923 | 1.03 | -3.04 (inactive) | -4.31 (inactive)
46 | C[C@@H]1C[C@H]2[C@@H]3C[C@H](F)C4=CC(=O)C=C[C@]4(C)[C@@]3(F)[C@@H](O)C[C@]2(C)[C@@]1(O)C(=O)SCF [Fluticasone] | 0.729 | 0.694 | -47.4 (inactive) | -24.8 (inactive)
47 | CN1CCN(c2c(F)cc3c(=O)c(C(=O)O)cn4c3c2SCC4)CC1 [Rufloxacin] | 1.05 | 0.68 | 62.1 | -35.3 (inactive)
48 | CCCCC1=NC2(CCCC2)C(=O)N1Cc1ccc(-c2ccccc2-c2nnn[nH]2)cc1 [Irbesartan] | 0.679 | 0.752 | -12.8 (inactive) | -10.8 (inactive)
49 | N[C@@H](C(=O)N[C@@H]1C(=O)N2C(C(=O)O)=C(CSc3c[nH]nn3)CS[C@H]12)c1ccc(O)cc1 [Cefatrizine] | 0.846 | 0.832 | -4.14 (inactive) | -4.37 (inactive)
50 | NC[C@H]1CC[C@H](C(=O)Oc2ccc(CCC(=O)O)cc2)CC1 [Cetraxate] | 1.07 | 0.791 | 4.64 (inactive) | -18.2 (inactive)
51 | COc1c(N2C[C@@H]3CCCN[C@@H]3C2)c(F)cc2c(=O)c(C(=O)O)cn(C3CC3)c12 [Moxifloxacin] | 0.766 | 0.689 | -12.3 (inactive) | -17.6 (inactive)
52 | CCOC(=O)[C@H](CCc1ccccc1)N[C@@H](C)C(=O)N1CCC[C@H]1C(=O)O [Enalapril] | 0.732 | 0.734 | -22.3 (inactive) | -27.5 (inactive)
